Screens: PubChem, The Scripps Research Institute Molecular Screening Center
MITF inh: inhibitors of human MITF; AlphaScreen MITF homodimerization, bead proximity signal; inhibition, % at 2.6 µM; 650,000 tested, 0.91% active; in the data active means inhibition above about 50%
GPR151 ag: activators of human GPR151; Q8TDV0; PathHunter beta-arrestin GPR151 cells, luminescence; activation, % at 11.2 µM; 650,000 tested, 1% active; AID 1508602; in the data active means activation above about 4.9%
FBW7 activator: human FBW7 E3 ligase activation, primary screen | Q969H0 | AlphaScreen FBW7–phospho-cyclin E peptide binding, activator screen | 650,000 tested, 0.13% active | normalized activity (activation), % at 26.1 µM; in the data active means normalized activity above about 1.9%;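 further: purified mutant Fbw7 with reduced substrate affinity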
TEAD-YAP inh: TEAD-YAP interaction inhibition | HEK-TIYL cells, TEAD-Gal4/YAP UAS-luciferase luminescence | inhibition, % at 9.12 µM | 640,000 tested, 1.4% active; in the data active means inhibition above about 32%
GPR151 confirm: confirmation of human GPR151 activators. shares compounds with GPR151 ag. GPR151 PathHunter beta-arrestin cells, luminescence, 90 min; % of EA-reagent control over plate median. activation, % at 11.2 µM. 6,700 tested, under 10 active;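 active means mean percent activation across replicates above the confirmation screen cutoff of 4.91%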
GPR119 ag: activates human GPR119 in a GPR151 counter-screen | shares compounds with GPR151 ag | 6,700 tested, 0.3% active | GPR119 PathHunter beta-arrestin cells, luminescence, 90 min; 0 = compound-well median, 100 = enzyme-acceptor control | activation, % at 11.2 µM;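 active means mean percent activation in the counterscreen above 29.09%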;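 further: counterscreen on off-target GPR119 to flag nonselective hits from the GPR151 activator screen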
Target sequence (Q8TDV5 whole entry, looked up): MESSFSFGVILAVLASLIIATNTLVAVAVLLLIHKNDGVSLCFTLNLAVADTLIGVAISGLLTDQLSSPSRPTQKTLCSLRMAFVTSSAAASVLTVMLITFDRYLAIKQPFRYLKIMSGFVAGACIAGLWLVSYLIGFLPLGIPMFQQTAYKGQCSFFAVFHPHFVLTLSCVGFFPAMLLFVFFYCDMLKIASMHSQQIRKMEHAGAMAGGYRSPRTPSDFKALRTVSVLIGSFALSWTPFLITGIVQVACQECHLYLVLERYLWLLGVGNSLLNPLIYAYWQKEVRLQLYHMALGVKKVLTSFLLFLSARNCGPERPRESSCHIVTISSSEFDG
Each line names hits and unclear results; the compound was inactive in the other large screens (follow-up assays come after a bar, where shown). Shown are actives, neighbours in structure and some others; about 3.4% of the full set was active somewhere.

CCCCCCn1c(N/N=C/c2ccc([N+](=O)[O-])cc2)nc2c1c(=O)[nH]c(=O)n2C	GPR151 ag 5.9 | GPR151 confirm inactive | GPR119 ag inactive
COc1cn(CC(=O)Nc2cc(C)cc(C)c2)c(CSc2nccc(C)n2)cc1=O	GPR151 ag 14.7 | GPR151 confirm inactive | GPR119 ag inactive
C/C(=C\c1ccco1)CN1CCc2nnc(CNC(=O)C3CCOC3)n2CC1 (stereo not given)	none
CCOC(=O)C1(Cc2ccc(Cl)cc2)CCN(C(=O)NC(C)(C)C)CC1	none
Cn1c(=O)[nH]c(=O)c2c1nc(NCc1ccccc1)n2Cc1ccc(Cl)cc1	GPR151 ag 6.7 | GPR151 confirm inactive | GPR119 ag inactive
COCCOC(=O)c1c(C)oc2ccc(OCC#N)cc12	GPR151 ag 11 | GPR151 confirm inactive | GPR119 ag inactive
Cc1cccc(Cc2c(C)nc3c(C(=O)NCC4CCCO4)cnn3c2C)c1 (stereo not given)	GPR151 ag 5.1 | GPR151 confirm inactive | GPR119 ag inactive
FC(F)(F)c1ccc(Cn2cnc3c(NCc4cccc(C(F)(F)F)c4)nc(Nc4nccc5ccccc45)nc32)cc1	GPR151 ag 5.6 | GPR151 confirm inactive | GPR119 ag inactive
O=C(COc1ccccc1Cl)N/N=C\C=N/NC(=O)COc1ccccc1Cl	GPR151 ag 12 | GPR151 confirm inactive | GPR119 ag inactive
CCC(=O)N(CC(=O)Nc1ccc(Cl)c(Cl)c1)Cc1ccco1	none
Cc1nc2ccc(Br)cc2c(Cl)c1CCC(=O)O	GPR151 ag 8.9 | GPR151 confirm inactive | GPR119 ag inactive
CCCCOC(=O)c1cccc(NC(=S)NC(=O)c2cc(OC)c(OC)c(OC)c2)c1	GPR151 ag 5.1 | GPR151 confirm inactive | GPR119 ag inactive
NS(=O)(=O)c1ccc(N/N=C/c2ccccc2Cl)c([N+](=O)[O-])c1	none
Cc1nc2c(c(N3CCOCC3)n1)CNCC2	none
O=Cc1cc(C(=O)O)cc2c1OCOC2	GPR151 ag 11 | GPR151 confirm inactive | GPR119 ag inactive
O=C(CCN1C(=O)c2cccc([N+](=O)[O-])c2C1=O)Nc1nnc(C2CCCCC2)s1	none
CC1CCN(C(=O)CSc2nc3[nH]ncc3c(=O)[nH]2)CC1	GPR151 ag 7.7 | GPR151 confirm inactive | GPR119 ag inactive
Cc1ccc(N2CCN(C(=O)c3cc4cc(Br)ccc4oc3=O)CC2)cc1C	none
Cc1cc(NS(=O)(=O)c2ccc3c(c2)OCCN3C)ccc1Br	GPR151 ag 9.0 | GPR151 confirm inactive | GPR119 ag inactive
CN(Cc1nc(-c2ccncc2)no1)C(=O)CC1C(=O)NCCN1CC(C)(C)C (stereo not given)	none
O=C(NC(=S)NCc1ccco1)c1cc([N+](=O)[O-])ccc1N1CCOCC1	GPR151 ag 7.4 | GPR151 confirm inactive | GPR119 ag inactive
CCOC(=O)CSc1nnc(-c2cccc(NC(=O)c3ccccc3Cl)c2)n1C	GPR151 ag 5.3 | GPR151 confirm inactive | GPR119 ag inactive
CC(C)C(=O)Nc1cccc(C(=O)N2CCCc3ccccc32)c1	GPR151 ag 6.5 | GPR151 confirm inactive | GPR119 ag inactive
Cc1noc(C)c1-c1cc(NCCCN2CCCC2=O)ncn1	GPR151 ag 5.9 | GPR151 confirm inactive | GPR119 ag inactive
COc1ccccc1N=Cc1c(O)n(-c2ccccc2C)c(=O)[nH]c1=O	GPR151 ag 6.0 | GPR151 confirm inactive | GPR119 ag inactive
O=C1c2ccccc2C(=O)c2c(O)ccc(O)c21	GPR151 ag 18 | GPR151 confirm inactive | GPR119 ag inactive
COc1ccc(NC(=O)C(=O)NC2CCCCCC2)c(OC)c1	GPR151 ag 5.3 | GPR151 confirm inactive | GPR119 ag inactive
CN1CC(=O)N(CCCC(=O)OCc2ccc(C#N)cc2)C1=O	GPR151 ag 7.7 | GPR151 confirm inactive | GPR119 ag inactive
COc1nc(N2CC(C)CC(C)C2)nc(N)c1[N+](=O)[O-] (stereo not given)	none
COC(=O)c1c(NC(=O)/C=C\C(=O)O)sc(C)c1C	GPR151 ag 14 | GPR151 confirm inactive | GPR119 ag inactive
COc1ccccc1C(=O)NN1C(=O)C2C3C=CC(C4CC34)C2C1=O (stereo not given)	none
Clc1ccc(Cn2ncc3c(N4CCCC4)ncnc32)cc1	GPR151 ag 8.4 | GPR151 confirm inactive | GPR119 ag inactive
CCOC(=O)C1=CN(C(C)C)C=C(C(=O)OCC)C1c1ccc(OC)cc1OC	GPR151 ag 5.4 | GPR151 confirm inactive | GPR119 ag inactive
COc1ccc(Nc2nc(N3CCN(c4ccccc4OC)CC3)nc3[nH]ncc23)cc1	none
Cc1nc(N2CCOCC2)c2c(C)c(C(=O)Nc3cccc(C(F)(F)F)c3)sc2n1	GPR151 ag 5.8 | GPR151 confirm inactive | GPR119 ag inactive
O=C(NCCCC1CCCC1)c1cc(COc2cccc3cnccc23)on1	GPR151 ag 5.2 | GPR151 confirm inactive | GPR119 ag inactive
CN1CCN(Cc2cccc(Oc3ccccc3)c2)CC1	none
Cc1ccc(-c2nc(-c3ccccc3)c(-c3ccc(C(=O)c4ccccc4)cc3)[nH]2)cc1	GPR151 ag 9.6 | GPR151 confirm inactive | GPR119 ag inactive
CC(Cc1nnc(-c2ccccc2)n1N)C(=O)O (stereo not given)	GPR151 ag 9.8 | GPR151 confirm inactive | GPR119 ag inactive
COCCOC(=O)c1[nH]c2c(c1C)C(=O)CC(c1ccc(OC)c(OC)c1)C2 (stereo not given)	none
Fc1ccc(-n2ncc3c(NC4CCCC4)ncnc32)cc1	none
CCN(CC)C(=O)C1CCCN(c2nc3ncnc(Nc4ccc(NC(C)=O)cc4)c3[nH]2)C1 (stereo not given)	none
CCCCC(=O)NC(c1ccco1)c1cc([N+](=O)[O-])c2cccnc2c1O (stereo not given)	none
Cc1cc(C)nc(SCC(=O)N2CCCCC2)n1	GPR151 ag 7.5 | GPR151 confirm inactive | GPR119 ag inactive
Cc1nn(-c2ccc(Cl)cc2)c2sc(C(=O)Nc3ccc(C(N)=O)cc3)cc12	GPR151 ag 6.7 | GPR151 confirm inactive | GPR119 ag inactive
COc1ccc(C2C(C(=O)Nc3ccc(OC)c(Cl)c3)c3ccccc3C(=O)N2Cc2ccc(F)cc2)cc1 (stereo not given)	none
CC1=NN(c2ccc(C)c(C)c2)C(=O)/C1=C/N1CCOCC1	none
Clc1ccc(Sc2ncnc3sc4c(c23)CCCC4)cc1	GPR151 ag 15.1 | GPR151 confirm inactive | GPR119 ag inactive
COc1ccc(-c2cc(C(F)(F)F)n3nc(C(=O)Nc4ccccc4C(F)(F)F)c(Cl)c3n2)cc1OC	GPR151 ag 6.0 | GPR151 confirm inactive | GPR119 ag inactive
